A selection: hits, their analogues and other compounds. The true share with any hit is near 4%.
ADAM17 inh: inhibits human ADAM17. P78536. recombinant ADAM17, EDANS/DABCYL FRET peptide cleavage. inhibition, % at 6.95 µM. hit rate 0.83% among 370,000. AID 720648;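 active means inhibition above the mean of compounds lying between control limits plus 3 SD, set per campaign, cut at about 8.5% in these data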;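 further: 0% = DMSO-only wells as the low control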
Target sequence (P78536 215-824 limits assumed): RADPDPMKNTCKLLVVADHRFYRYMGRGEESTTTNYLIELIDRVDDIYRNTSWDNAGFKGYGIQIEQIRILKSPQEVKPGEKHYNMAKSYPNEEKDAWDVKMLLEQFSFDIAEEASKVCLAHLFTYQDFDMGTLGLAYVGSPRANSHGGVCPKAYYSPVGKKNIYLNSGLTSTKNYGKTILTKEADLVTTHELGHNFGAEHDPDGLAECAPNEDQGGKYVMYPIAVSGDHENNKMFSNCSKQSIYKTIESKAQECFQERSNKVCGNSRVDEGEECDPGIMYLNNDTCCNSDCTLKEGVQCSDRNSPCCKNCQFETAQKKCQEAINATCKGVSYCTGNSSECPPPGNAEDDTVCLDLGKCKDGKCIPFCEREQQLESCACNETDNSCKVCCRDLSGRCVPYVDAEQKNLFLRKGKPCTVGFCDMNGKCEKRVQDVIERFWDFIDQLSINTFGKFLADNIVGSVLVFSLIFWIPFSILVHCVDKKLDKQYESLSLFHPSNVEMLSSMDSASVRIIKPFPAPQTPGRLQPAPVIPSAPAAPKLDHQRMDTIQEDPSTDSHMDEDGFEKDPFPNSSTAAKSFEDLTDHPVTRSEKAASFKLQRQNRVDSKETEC
ADAM10 inh: inhibitors of human ADAM10 | O14672 | recombinant ADAM10, EDANS/DABCYL FRET peptide cleavage, 3 h | inhibition, % at 7 µM | hit rate 0.62% among 370,000;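 active means inhibition above a per-campaign cutoff equal to the mean of compounds falling between control-based bounds plus 3 SD, cut at about 20% in these data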;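 further: 0% = DMSO wells while the 100% control is not disclosed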
aDG glyco act: alpha-DG glycosylation activation | Pro5-aDG cells, alpha-DG glycosylation AlphaScreen (IIH6); 0% Pro5, 100% B10-LARGE cell signal | activation, % at 10 µM | hit rate 0.22% among 360,000;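 active means activation of at least 8% versus controls, or a plate z-score of at least 8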;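 further: Pro5 are CHO cells carrying HIG-tagged alpha-DG that lacks glycosylation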
NR3A LBD binder: modulates the human NR3A ligand-binding domain | NR3A LBD differential scanning fluorimetry, Tm shift; 0% = protein alone, 100% = glycine-bound protein | Tm shift relative to glycine control, % at 25 µM | hit rate 2.5% among 340,000;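 active means melting temperature shift of at least 10% of the positive control shift, at one fixed dose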
FAS TE block: FAS thioesterase (human) inhibition; recombinant FAS-TE, OMFH fluorogenic substrate, fluorescence endpoint; inhibition, % at 15 µM; hit rate 0.67% among 360,000;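 active means compounds whose normalised, plate-corrected inhibition of enzyme fluorescence in the single-dose primary screen is 50% or more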;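 further: 0% = DMSO with enzyme and 100% = substrate without enzyme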
Numbers without * were called inactive; nt = no result shown.

SMILES	ADAM17 inh	ADAM10 inh	aDG glyco act	NR3A LBD binder	FAS TE block
Cc1nc2sc(C(=O)c3ccccc3)c(N)c2c(C)c1C	0	-9	0	1	10
O=C(Nc1nc(-c2cc(Cl)sc2Cl)cs1)c1cccs1	-5	1	0	14*	26
Cc1cccc(NC(=O)NNC(=O)c2sccc2-n2cccc2)c1	2	3	0	13*	-4
CC[C@@H]1C=C(C(=O)O)[C@H](c2ccc(C)cc2)N1S(=O)(=O)c1ccc(C)cc1	-3	-10	0	-1	-5
CCN(CC)S(=O)(=O)c1ccc2oc(C(=O)N3CCOCC3)c(C)c2c1	-4	-1	0	0	-6
CNC(=S)N1N=C(c2ccc(OC)cc2)CC1c1ccccc1Cl (configuration not stated)	3	0	0	2	36
N#Cc1ccc(/C=C\c2nccc3c2[nH]c2ccccc23)cc1	-103	-349	1	12*	6
COc1ccc2nc(SCC(=O)Nc3ccccc3OC)[nH]c2c1	-2	1	0	-1	2
CCSc1nnc(NC(=O)C2CCCCC2C(=O)O)s1 (configuration not stated)	-2	0	0	-1	-12
O=C(Nc1ccccc1)Nc1snnc1C(=O)Nc1cccc(O)c1	1	6	0	24*	-2
O=C(Nc1ccc(Cl)cc1C(F)(F)F)C(Sc1nnc(-c2cccs2)o1)c1ccccc1 (configuration not stated)	1	4	0	22*	11
COc1ccc(NC(C)=O)cc1NC(C)C(=O)Nc1ccc(S(=O)(=O)N2CCCCC2)cc1 (configuration not stated)	3	-5	0	1	-2
O=[N+]([O-])c1ccc2[nH]c(O)c(N=NC(=S)NCC3CCCO3)c2c1 (configuration not stated)	0	-1	0	27*	3
Cc1cc(C)n(-c2ccc(C(=O)OCC(=O)NCc3ccco3)cc2)n1	1	3	0	21*	-8
N#Cc1ccccc1S(=O)(=O)N1CCN(c2nc(-c3cccs3)nc3ccccc23)CC1	-2	-9	nt	nt	nt
COc1cccc(C=Cc2nccc3ccccc23)c1OC	-6	-31	0	nt	4
Cn1c(SCC(=O)Nc2sccc2C(N)=O)nc2ccccc2c1=O	0	-3	0	35*	0
C/C(=N/NS(=O)(=O)c1ccc(C)cc1)c1c[nH]c2ccccc12	-3	8	0	-10	0
COc1ccc(/C=C/C(=O)O/N=C(\N)c2ccccn2)cc1OC	-40	-166	0	0	-4
CC(C)(C)OC(=O)NCCCC[C@H](NC(=O)c1[nH]cnc1C(=O)Nc1ccc(Cl)cc1)C(=O)OC(C)(C)C	nt	nt	0	0	76*
Cc1ccc(C)c(NC(=O)CN2C(=O)COc3ccc(S(=O)(=O)N4CCCC4)cc32)c1	-3	-9	5	10*	-2
S=C1NCCOCCOCCOCCN1	-3	-2	0	0	-9
COc1ccc(-c2nc(N=Nc3ccc(O)cc3)n[nH]2)cc1	7	13	-1	13*	-4
CC1(c2ccccc2)NC(=O)N(CC(=O)Nc2ccc3c(c2)OCO3)C1=O (configuration not stated)	0	-5	0	-2	-9
C[C@H](CO)N1C[C@H](C)[C@@H](CN(C)C(=O)Nc2ccccc2)Oc2ccc(NC(=O)Nc3ccc(C(F)(F)F)cc3)cc2C1=O	5	13	0	11*	10
SMILES	ADAM17 inh	ADAM10 inh	aDG glyco act	NR3A LBD binder	FAS TE block
CCN1CC(c2ccccc2)C(c2ccc(Cl)cc2)=N1 (configuration not stated)	-5	-11	0	12*	23
Cc1cc(/C=N/n2cnnc2)c(C)n1-c1ccc(OCc2ccccc2F)cc1	2	-3	5.9*	-4	-4
COc1ccc(NC(=O)c2cc(-c3cc(Cl)ccc3OC)n[nH]2)cc1OC	3	8	0	nt	14
O=C(COc1ccc(Cl)cc1Cl)Nc1ccccc1NS(=O)(=O)c1cccs1	2	2	0	5	2
CC(=O)C1=C(C)NC(SCC(=O)Nc2nc3ccccc3s2)=C(C#N)C1c1ccc(Cl)cc1 (configuration not stated)	2	0	0	12*	26
CC(=O)Nc1ccc(NC(=O)c2ccc(NS(=O)(=O)c3cc(C(C)(C)C)cc(C)c3C)cc2)cc1	-2	-4	0	26*	-4
Cc1ccc(C)c(OCC(=O)NNC(=O)C2CC2)c1	0	0	1	-1	-7
c1ccc2[nH]c(-c3cnco3)cc2c1	-10	-15	0	11*	-7

Assay outcomes deposited in PubChem by several laboratories.
